Screening results (PubChem)
FLuc inh – blocks purified firefly luciferase enzyme activity; purified P. pyralis luciferase, luminescence, biochemical; AID 1347043; actives 2.5% (n = 76,000); P08659; Potency, µM (titrated, usually from 115 µM), actives largely listed as inhibitors; also: nearly all actives have a fitted effect of over 65% in size
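Purified P. pyralis luciferase (10nM final) in 50mM Tris acetate pH 7.5, 10mM Mg acetate, 0.01% Tween-20, 0.05% BSA with 10uM D-luciferin and 10uM ATP. Compounds titrated qHTS. Luminescence imaged on CCD.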
NPR1 antag – blocks ANP-stimulated signaling of human Npr1 receptor; HEK293 hNpr1 GloSensor cGMP, ANP-stimulated luminescence; actives 1.6% (n = 76,000); Potency, µM (titrated, usually from 46.3 µM), inactives show at the top dose activity change, negative = inhibition, usual class: inhibitors; calls by dose curve; also: nearly all actives have a fitted effect of over 60% in size
Target sequence (P16066 whole entry, looked up): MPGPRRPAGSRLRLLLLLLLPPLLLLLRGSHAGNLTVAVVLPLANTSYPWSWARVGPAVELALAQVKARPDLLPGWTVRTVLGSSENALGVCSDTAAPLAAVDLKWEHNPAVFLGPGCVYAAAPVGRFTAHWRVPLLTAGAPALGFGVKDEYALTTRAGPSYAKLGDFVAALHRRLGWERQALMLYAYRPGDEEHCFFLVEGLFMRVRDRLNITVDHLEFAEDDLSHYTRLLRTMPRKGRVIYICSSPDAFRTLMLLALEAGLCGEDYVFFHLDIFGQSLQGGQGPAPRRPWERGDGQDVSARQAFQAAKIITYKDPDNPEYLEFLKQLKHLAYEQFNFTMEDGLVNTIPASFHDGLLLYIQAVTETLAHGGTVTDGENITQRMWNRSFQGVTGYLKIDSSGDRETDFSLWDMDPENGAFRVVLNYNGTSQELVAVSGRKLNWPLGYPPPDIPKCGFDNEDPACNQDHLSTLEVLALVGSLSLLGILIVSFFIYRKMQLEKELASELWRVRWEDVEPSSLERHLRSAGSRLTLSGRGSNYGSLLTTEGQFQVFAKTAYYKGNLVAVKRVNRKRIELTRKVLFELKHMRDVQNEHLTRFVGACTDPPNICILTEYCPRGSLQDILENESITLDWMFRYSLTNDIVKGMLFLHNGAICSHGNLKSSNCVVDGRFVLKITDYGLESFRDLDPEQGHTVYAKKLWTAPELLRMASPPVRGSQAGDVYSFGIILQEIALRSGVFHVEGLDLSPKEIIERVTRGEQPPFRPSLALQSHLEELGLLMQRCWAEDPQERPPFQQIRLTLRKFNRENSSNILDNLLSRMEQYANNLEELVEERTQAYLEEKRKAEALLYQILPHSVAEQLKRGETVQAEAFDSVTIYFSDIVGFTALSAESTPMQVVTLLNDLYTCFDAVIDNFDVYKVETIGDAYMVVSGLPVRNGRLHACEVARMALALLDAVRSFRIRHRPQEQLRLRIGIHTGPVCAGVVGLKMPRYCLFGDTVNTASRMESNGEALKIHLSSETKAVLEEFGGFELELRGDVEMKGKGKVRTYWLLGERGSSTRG
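HEK293 cells stably expressing human Npr1 and cGMP GloSensor pGS-40F, loaded 2 h with 2% GloSensor reagent, given compound 30 min at room temperature. Luminescence read before and 20 min after 0.1 nM hNppA.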
3T3 cytotox – NIH 3T3 cell cytotoxicity. NIH 3T3 viability, CellTiter-Glo ATP luminescence, 48-72 h. Potency, µM (highest dose often 96.7 µM), for inactives: top-dose activity change, negative = cytotoxicity, most hits filed as inhibitors. actives 4.3% (n = 94,000). AID 1345082; also: nearly all actives have a fitted effect of over 55% in size
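Cells were seeded at 400 per well, treated with pin-transferred compound, and kept 48 or 72 hr at 37 °C before CellTiter-Glo addition and luminescence imaging of cellular ATP.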
HEK293 tox – cytotoxic compounds in HEK 293 cells. actives 6.6% (n = 94,000). HEK 293 viability, ATP luminescence (CellTiter-Glo), 48-72 h. Potency, µM (highest dose often 115 µM), inactives show top-dose activity change, negative = cytotoxicity, hits mostly inhibitors. AID 1345083; also: nearly all actives have a fitted effect of over 60% in size
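Luminescence from cellular ATP, measured with CellTiter-Glo, indicates HEK 293 viability. Cells plated at 250 cells/well are treated with compound for 48 or 72 hr at 37 degree Celsius before reagent addition.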
Numbers without * were called inactive; i = inactive; ? = inconclusive; · = no result shown; [ ] = another dose, or the depositor's remark. Most compounds without a hit are left out; they make up all but 11% or so of the library. Unless noted, calls follow the shape of the dose curve; as a rule, active = well fitted curve in the direction sought with a large enough effect; inconclusive = small, poorly fitted or top-dose-only effect, or another doubt; inactive = no such curve, though single readings can be large; an effect the other way counts as inactive or inconclusive. % is scaled to controls: 0 for no effect and ±100 for the full control effect; potency is read from the fitted curve at half-maximal effect.

SMILES	FLuc inh	NPR1 antag	3T3 cytotox	HEK293 tox
COC1CN(c2cccc(F)c2)C12CCN(C(=O)COc1ccccc1)CC2 (stereo not drawn)	i	-1%	?	89µM*
COc1ccc(-c2cc(-c3c(C)noc3C)c3cncn3c2)cc1	i	-3%[70.6 µM]	?	?
O=C(Nc1cccc(Cl)c1)c1ccc2nc(-c3cccnc3)oc2c1	·	·	-22%	-30%
Cc1ccc(CN2Cc3[nH]cnc3C[C@H]2c2nc(-c3ccc4ccccc4c3)no2)cc1	63µM*	-27%[70.6 µM]	45µM*	63µM*
COc1ccc(-c2nccn3cc(C(=O)NCc4nc5ccccc5n4C)nc23)cc1	i	?	?	28µM*
O=C(NC1CCCC1)NC1CCN(C(=O)c2ccc(-c3cncnc3)cc2)CC1	·	·	-18%	-18%
Cn1ncc2c(C(=O)NCC(F)F)cc(-c3ccc(Cl)cc3)nc21	·	·	?	45µM*
O[C@H]1[C@H](NCc2ccc(OC(F)(F)F)cc2)[C@H]2CO[C@H](O2)[C@@H]1N1CCC(Cc2ccccc2)CC1	i	?	?	45µM*
COC(C)(C)C(=O)N1CCN(c2nc(-c3ccccc3)nc3c2CCC3)CC1	i	4%	-16%	79µM*
O=[N+]([O-])c1cccc(-c2noc([C@@H]3Cc4nc[nH]c4CN3Cc3ccc(F)cc3)n2)c1	i	?	?	50µM*
O=C1Cc2c(-c3ccc4ccccc4c3)n[nH]c2CN1CCc1ccncc1	i	-20%[70.6 µM]	?	?
Cc1ccc2nc([C@H]3CCN(Cc4ccccn4)C3)[nH]c2c1	40µM*	-6%[70.6 µM]	?	50µM*
Cc1nc2c(c(-c3ccc(O)cc3)n1)CN(C(=O)C1CCCC1)CC2	i	7%	?	40µM*
CSc1ccc(-c2cccc(C(=O)NCCNC(=O)N(C)C)c2)cc1	·	·	?	25µM*
Cc1ccc(Cl)cc1N1CCN(C(=O)CCn2ccn3nc4c(c3c2=O)CCCC4)CC1	i	?	?	?
Cn1ccc2c(C(=O)NCC3CCC(=O)N3)nc(-c3ccccc3C#N)cc21 (stereo not drawn)	i	-1%[70.6 µM]	25µM*	?
CN(C)c1ncc2c(n1)C(C)(C(=O)NCc1cccc(F)c1)CCC2 (stereo not drawn)	i	-2%[70.6 µM]	?	?
COC(=O)[C@@H]1Cc2c([nH]c3ccccc23)[C@H]2C[C@@H](NCc3cccnc3)C[C@@H](c3ccc(C(F)(F)F)cc3)N21	i	2%	28µM*	?
C#CCN(C)Cc1nc(C2(O)CCN(CCC(C)C)CC2)cs1	i	-2%[70.6 µM]	?	-29%[172 µM]
O=C(NC1CCN(Cc2cccc(-c3ccc(F)c(F)c3)c2)CC1)c1ccc(Cl)cc1	·	·	-21%	2%
Cc1noc2c(NC3CCN(C)CC3)cc(-c3ccccn3)nc12	i	-1%[70.6 µM]	?	112µM*
CNC(=O)CCn1ncc2cc(OCc3ccccc3-c3cccc(OC)c3F)ccc21	i	-16%[70.6 µM]	45µM*	?
CNC(=O)c1cc(C2CC2)nc2onc(C3CCN(C(=O)N4CCOCC4)C3)c12 (stereo not drawn)	·	·	-17%	-2%
O=C(CCc1c[nH]c2ccccc12)N1CCC[C@H](n2c(=O)n(CC3CC3)c3cccnc32)C1	i	-3%	?	79µM*
CC(C)c1noc([C@@H]2C[C@H](NC(=O)C3CCCCC3)CN2C)n1	i	2%[70.6 µM]	-2%[174 µM]	-9%[172 µM]
SMILES	FLuc inh	NPR1 antag	3T3 cytotox	HEK293 tox
COC(=O)[C@@H]1Cc2c([nH]c3ccccc23)[C@H]2C[C@@H](NCc3cccnc3)C[C@@H](c3ccc(OC(F)(F)F)cc3)N21	i	6%	32µM*	28µM*
Cc1ccc2cc(CCC(=O)N3CCOCC3)c(=O)[nH]c2c1	32µM*	-15%	3%	-4%
CC1Oc2ccc(NC(=O)c3ccc(F)cc3F)cc2CN(CCc2ccccc2)C1=O (stereo not drawn)	i	3%	-26%	?
O=C(Cc1ccc(F)cc1)N1CCCC2(CNc3ncccc3[S+](=O)([O-])N2)C1 (stereo not drawn)	·	·	-27%	-18%
CC(=O)NC[C@H]1Cn2cc(-c3ccccc3)nc2CO1	?	5%[70.6 µM]	i	i
COc1ccc(Nc2cc3c(cn2)NCCN(Cc2ccccc2)C3)cc1	i	?	?	79µM*
Cc1ccc(Nc2ccnc(N3CCCC(C(=O)NCC4CCCCCC4)C3)n2)cc1 (stereo not drawn)	·	·	?	28µM*
Cc1cc(CNC(=O)C(C)Cn2nc(C)nc2C)c2[nH]c(-c3ccccc3)c(C)c2c1 (stereo not drawn)	20µM*	-19%	?	?
CN(Cc1ccc(F)cc1)C1CCCc2ccccc21 (stereo not drawn)	i	1%[70.6 µM]	2%[138 µM]	-10%[172 µM]
COc1ccccc1-n1c(=O)c(C(=O)NCCSC)nc2cccnc21	·	·	-9%	-1%
Cc1noc(C)c1-c1cc2cc(C(C)C)oc2c(-c2ccc(CO)cc2)n1	i	-7%[70.6 µM]	?	?
CCCN1CCCC12Cc1ccccc1CN(C(=O)C(C)C)C2 (stereo not drawn)	·	·	?	89µM*
CC(=O)N(C)CCc1noc(C2CN(C(=O)COc3ccccc3)C2)n1	i	0%	3%	3%
O=C(Nc1ccc2c(c1)OCCO2)N1c2ccccc2CC1c1nc(C2CC2)no1 (stereo not drawn)	13µM*	-18%	-26%	?
COc1ccc(S(=O)(=O)N2CCC(c3noc(-c4cccnc4)n3)C2)cc1 (stereo not drawn)	i	-7%	-26%	-8%
Cc1ccc2nc(NC(=O)C3CC(=O)N(c4n[nH]c5ccccc45)C3)sc2c1 (stereo not drawn)	i	-1%	32µM*	40µM*
O=C(Cc1cccc(Cl)c1)N1CCC(C(=O)N2CCC(c3nc4ncccc4[nH]3)CC2)C1 (stereo not drawn)	·	·	-27%	-21%
Cc1nn(C)c(C)c1CCN(C)C(=O)C1CCCCC(=O)N1 (stereo not drawn)	i	-3%	i	0%
Cn1cccc1CN1CC[C@@H]2C(=O)NCCCCCCN(Cc3ccncc3)[C@@H]2C1	i	6%	-20%	?
CC1(C)[C@H]2CC[C@@H](CNC(=O)c3ccc4c(c3)OCO4)[C@@H]1C2	i	-23%[70.6 µM]	?	?
COc1ccccc1CN1CC[C@@H]2OCC(=O)N(C(C)C)[C@H]2CC1	i	-24%[70.6 µM]	?	?
O=C(Nc1cnc(-c2cccc(Cl)c2)nc1)c1ccc(F)cc1Cl	11µM*	?	?	?
CNC(=O)c1cc(C2CC2)nc2c1c(C1CCN([S+](=O)([O-])c3cccs3)C1)nn2C (stereo not drawn)	·	·	-16%	-2%
Cc1ccccc1-c1cnc2n[nH]c(-c3ccccc3)c2n1	i	-23%[70.6 µM]	50µM*	89µM*
CCCNC(=O)c1cccc2c1CCN2S(=O)(=O)c1ccc(OC)cc1	i	?	-22%	?
O=C(NCc1cccs1)c1cccc2c1CCN2C(=O)c1ccc(F)cc1	i	-14%	-27%	?
Cc1ccc(NC(=O)C2CCN(C(=O)c3nnn4c3COC(c3ccc(C)cc3)C4)CC2)cc1 (stereo not drawn)	?	-6%	-14%	-2%
